Measurements: PubChem BioAssay AID1981 (Southern Research Specialized Biocontainment Screening …, 2009)
Out of some 2,200 compounds screened, about 480 (22%) were called active. Not all results are given here. Potency and affinity values are given separately. Unmarked numbers belong to inactive results. The rule behind the calls is not given here.

Test: S. Typhimurium GFP fluorescence dose response in modified counterscreen for PhoP regulon inhibitor project (AID 1981);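 note: 0% = induced DMSO wells and 100% = uninduced wells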
Conditions: 4 h; series mostly up to 150 µM; inhibition: at the top concentration

Row | Compound | inhibition [%]
1 | Cc1cccc(OCCCSc2nc3ccc(C)cc3[nH]2)c1 | 8.72
2 | C=C(C)Cn1c(CCn2c3ccccc3c3ccccc32)n[nH]c1=S | -5.59
3 | N#C/C(=C\c1c(Cl)cccc1Cl)c1nc2ccccc2[nH]1 | 0.17
4 | COCc1cc(C)nc(N2CCc3ccccc32)c1C#N | -15
5 | CCOc1ccc2nc(COC(=O)c3ccco3)c(C(C)=O)[n+]([O-])c2c1 | 5.1
6 | COc1ccc2cc(C)c3nnc(SCC(=O)Nc4nc(-c5ccccc5)cs4)n3c2c1 | -5.19
7 | Cc1ccc(C[n+]2cc(-c3ccc(Cl)cc3)n3c2CCC3)cc1 | 0.58
8 | Cc1ccc(NC(=O)CCN2CCc3ccccc3C2)cc1 | 8.78
9 | CN(C)CC(=O)Nc1nc(-c2ccccc2)cs1 | 2.72
10 | COc1ccc(-c2csc(NC(=O)C3CCCO3)n2)cc1 (stereo not given) | -2.8
11 | CCOC(=S)SCC(=O)Nc1nc(-c2ccccc2)cs1 | -12.2
12 | CCCCCOC(=O)C1=C(C)Nc2nnnn2C1c1ccc(OC)c(OC)c1OC (stereo not given) | -12.6
13 | Cc1ccc(Nc2nc(CSc3nnc(-c4ccc(F)cc4)n3C)cs2)cc1 | 12.9
14 | CSc1cccc(NC(=O)COc2cccc3ccccc23)c1 | 26.1
15 | COc1ccc(OC)c(NC(=S)NCCCN2CCOCC2)c1 | -26.3
16 | COc1ccccc1NC(=S)NNC(=O)c1c(Cl)c(C)nn1C | -16.2
17 | C=CCN(CC=C)Cc1c[nH]c2ccccc12 | -6.22
18 | Cc1cc(C)[n+](C2C3CC4CC(C3)CC2C4)o1 (stereo not given) | -3.92
19 | Cc1cccc(-n2c(N)cc(=O)[nH]c2=S)c1C | 35.5
20 | CCOC(=O)c1c(N)ssc1=S | -4.32

Row | Compound | inhibition [%]
21 | COc1cccc(C2Nc3ccccc3C(=O)N2O)c1O (stereo not given) | 20.4
22 | O=C(OCCN1C(=O)c2ccccc2C1=O)c1ccc(S(=O)(=O)N2CCCCCC2)cc1 | -5.15
23 | CCOC(=O)c1ccc2c(c1)C(=O)N(C1CCCCC1)C2=O | -0.64
24 | O=C1c2ccccc2NC(c2ccc(-c3cccc(Cl)c3)o2)N1O (stereo not given) | 39.3
25 | Cc1ccc([N+](=O)[O-])cc1NC(=O)CN(C(=O)c1ccc(Cl)cc1)C1CCCCC1 | 3.93
26 | Cc1cc(NC(=O)c2ccccc2-c2ccccc2)ccc1Br | 3.71
27 | CN1c2ccccc2C(=O)NC1c1ccc([N+](=O)[O-])s1 (stereo not given) | -1.37
28 | CCN(CC)Cc1c[nH]c2c(C(=O)OC)cccc12 | -10.6
29 | O=C(C1CCN(C2CC(=O)N(Cc3ccccc3)C2=O)CC1)N1CCCCCC1 (stereo not given) | -1.1
30 | N#Cc1c(N)n[nH]c1-c1cc2c([nH]1)CCCC2 | 4.52
31 | O=C(NCc1ccco1)c1c2c(nc3ccccc13)CCC2 | -6.14
32 | Cc1[nH]c2ccccc2c1C(=O)CN1CCSCC1 | -4.49
33 | c1ccc(C2CNCc3c2ccc2ccccc32)cc1 (stereo not given) | 12.6
34 | CCOc1ccc(CSC(CC(=O)O)C(=O)O)cc1 (stereo not given) | 0.82
35 | O=C(CCN1C(=O)c2ccccc2S1(=O)=O)Nc1ccc2c(c1)OCCO2 | 1.94
36 | CCOC(=O)c1cc2ccc(OC)c(OC)c2c(=O)s1 | -12.9
37 | COc1cccc(NC(=O)CNC(=O)c2cccs2)c1 | -4.85
38 | Cc1ccccc1Cn1nc(C)c(NC(=O)c2noc3c2CCc2ccccc2-3)c1C | -13.4
39 | O=C1C(c2ccc(F)cc2)N(Cc2ccc3c(c2)OCO3)C(=O)CN1C1CCCCCC1 (stereo not given) | -19.2
40 | COc1ccc(NC2=NC3(CCCCC3)N=C(N)N2)cc1 | -11.8

Row | Compound | inhibition [%]
41 | CCOC(=O)c1c(C)[nH]c(C)c1C(=O)CSc1ncccn1 | -9.71
42 | Cc1cccn2cc(CSc3nnc(Nc4ccc(C(C)C)cc4)s3)nc12 | -0.41
43 | CC1CCN(C(=O)c2ccc3c(c2NCCO)C(=O)c2ccccc2C3=O)CC1 | 4.02
44 | CSc1nsc(SCC(=O)Nc2ccc(C(C)=O)cc2)n1 | -16.7
45 | CN(C(=O)/C=C/c1ccccc1)C1CCS(=O)(=O)C1 (stereo not given) | -5.09
46 | Cc1cc(C)nc(N(C#N)C(C)C(=O)N(C)C)n1 (stereo not given) | -16
47 | Cc1c(C)n(Cc2ccccc2)c2ncnc(N)c12 | -0.12
48 | O=c1[nH]c(CN2CC=C(c3ccccc3)CC2)nc2cc(C(F)(F)F)ccc12 | 3.42
49 | COc1ccccc1Nc1nc(NCc2ccco2)c2ccccc2n1 | 12.3
50 | COc1ccc(Nc2nc(-c3cccc([N+](=O)[O-])c3)nc3ccccc23)cc1 | -16
51 | BrC(=C\c1ccccc1)/C=N/N1CCN(c2ccccn2)CC1 | -4.11
52 | C/C(CC(=O)Nc1ccc(Cl)c(C(F)(F)F)c1)=N\NC(=O)c1cccc(O)c1 | 8.6
53 | N=c1n(CCO)c2ccccc2n1Cc1ccc(Cl)cc1 | 8.73
54 | N=c1n(Cc2ccc(Cl)cc2)c2ccccc2n1CC(O)c1ccco1 (stereo not given) | 2.34
55 | C#CCN1C(=O)C(O)(CC(=O)c2ccc(OC)c(OC)c2)c2ccccc21 (stereo not given) | -14.4
56 | CCCCCCCCOC(=O)C1=C(C)Nc2nnnn2C1c1cccs1 (stereo not given) | -13
57 | COc1ccc(Oc2ccccc2/C=N/O)cc1 | 2.01
58 | COC(=O)c1ccc(COC(=O)c2ccccn2)cc1 | 0.02
59 | CCNC(=S)NNC(=O)c1ccc(OC(F)F)cc1 | -6.15
60 | CC(C)NC(=O)CSc1nc(N)c(NC(=O)c2ccccc2F)c(=O)[nH]1 | -13.4
